Drawing on PubChem BioAssay (EPA / NIEHS), this text covers outcome for 34 molecules.

Results filed as inconclusive are left out. Active and inactive are the calls of the source. The calls were made as follows: active = hit-call score of the fitted dose curve at least 0.9, where 1 is the maximum; inconclusive = response in the unintended direction; inactive = score below 0.9.

A short description of the experiment: CLD_ACTIN_6hr: CellzDirect (CLD) Gene Expression Assay for Baseline Control (Actin) at 6 hours (AID 2283676).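 Also: active means increased actin mRNA relative to DMSO vehicle.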 The procedure:
CLD_6hr is a cell-based, multiplexed-readout assay that uses hepatocyte, a human liver primary cell, with measurements taken at 6 hours after chemical dosing in a 96-well plate.CLD_ACTIN_6hr is one of 16 assay component(s) measured or calculated from the CLD_6hr assay. It is designed to make measurements of mRNA induction, a form of inducible reporter, as detected with chemiluminescence signals by Quantitative Nuclease Protection Assay (qNPA) technology.Data from the assay component CLD_ACTIN_6hr was analyzed at the endpoint, CLD_ACTIN_6hr, in the positive analysis fitting direction relative to DMSO as the negative control and baseline of activity. Using a type of inducible reporter, gain-of-signal activity can be used to understand changes in the reporter gene as they relate to the gene ACTA1. Furthermore, this assay endpoint can be referred to as a secondary readout, because this assay has produced multiple assay endpoints where this one serves a background control function. To generalize the intended target to other relatable targets, this assay endpoint is annotated to the background measurement intended target family, where subfamily is baseline control.
Human hepatocyte cultures were treated daily for two consecutive days with fresh dosing solutions containing appropriate concentrations of the 320 ToxCast chemicals (chemical identities were blinded to CellzDirect and other ToxCast collaborators), vehicle control (0.2% DMSO), and positive control inducers as summarized in Table 1. Due to the large number of treatment groups and chemicals examined, the ToxCast chemicals were divided into two groups (spanning two independent cultures of hepatocytes from separate donor preparations (Hu778: ToxCast plates 1 and 2; Hu776: ToxCast plates 3 and 4). Each preparation of human hepatocyte cultures was treated with respective vehicle control, medium only control, set of six positive controls/reference chemicals for the five hepatic receptor pathways, and a subset of eight of the ToxCast chemicals (indoxacarb, pyrithiobac-sodium, norflurazon, cyhalofop-butyl, methomyl, thiram, acetochlor, and propiconazole). These replicate data, coupled with internal replicates designed within the blinded ToxCast chemical library, provided additional data to evaluate interindividual differences between hepatocyte preparations and their potential impact on chemical profiles.Cell morphology and integrity were evaluated using phase-contrast microscopy as an indicator of hepatocyte cell health (Tyson & Green, 1987). Cultures for each treatment group (i.e., media, vehicle [0.2% DMSO], positive control inducers [multiple concentrations], and the ToxCast chemicals [multiple concentrations]) were observed and cell morphology was assessed relative to vehicle control cultures at each harvest time point (0, 6, 24, or 48 h). […] Images were evaluated at the conclusion of the study to assess changes in cell integrity and account for the effects of chemical exposure on uncharacteristic changes in concentration-dependent gene expression profiles. The results from these determinations of apparent cytotoxicity were annotated (yes/no) alongside the corresponding qNPA data for reference.At the conclusion of each treatment period, hepatocyte cultures (96-well) were washed with 1 volume of HBSS, lysed by addition of 25 ul ArrayPlate lysis buffer (HTG, Tucson, AZ), and 70 ul/well of Denaturation Oil, denatured by incubation at 95C for 10 min, and frozen at approximately -70C until analysis by nuclease protection assay (qNPA) (Roberts et al., 2007). For qNPA analysis, cell lysates were thawed at 50C for approximately 30 min, qNPA probes were added, and samples were incubated at 95C for 10 min to begin the detection process by denaturing the target RNA, dissociating the duplexes and secondary structure hybridization. At the conclusion of the hybridization period, S1 nuclease reagent was added to each sample to digest all nonprotected nucleotides at 50C for 60-90 min. […]
For `CN(C)C(=S)SSC(=S)N(C)C`, the call was inactive.
With `O=C(Nc1ccccc1)Nc1ccnc(Cl)c1`, the outcome was inactive.
Under `Cc1ccc(-c2c(Cl)nc(C#N)n2S(=O)(=O)N(C)C)cc1` stands “inactive”; under `CCON=C(CC)C1=C(O)CC(c2c(C)cc(C)cc2C)CC1=O` (centres undefined), “inactive”; under `O=C(O)c1nc(Cl)ccc1Cl`, “inactive”.
In the case of `COc1nc(C)nc(NC(=O)NS(=O)(=O)c2ccccc2Cl)n1`, the outcome was inactive.
Turning to `Cc1c(F)c(F)c(COC(=O)C2C(/C=C(\Cl)C(F)(F)F)C2(C)C)c(F)c1F` (centres undefined), the molecule was classed as inactive.
On to `C=CCC1=C(C)C(OC(=O)C2C(C=C(C)C)C2(C)C)CC1=O` (centres undefined), for which the molecule was classed as inactive.
Under `COc1nc(NC(C)C)nc(NC(C)C)n1` stands “inactive”; under `CCCC1COC(Cn2cncn2)(c2ccc(Cl)cc2Cl)O1` (centres undefined), “inactive”; under `COC(=O)C(C)Oc1ccc(Oc2ccc(Cl)cc2Cl)cc1` (centres undefined), “inactive”.
Take `CS/C(C)=N/OC(=O)N(C)SN(C)C(=O)O/N=C(\C)SC`: the outcome was inactive.
Under `CCCCNC(=O)n1c(NC(=O)OC)nc2ccccc21` stands “inactive”.
Turning to `CCc1nn(C)c(C(=O)NCc2ccc(C(C)(C)C)cc2)c1Cl`, the call was inactive.
The entry for `Cc1cc(Cl)ccc1OCC(=O)O` is “inactive”; for `CCNc1nc(Cl)nc(NCC)n1` it is “inactive”.
On to `CO/C=C(/C(=O)OC)c1ccccc1Oc1cc(Oc2ccccc2C#N)ncn1`, for which the molecule was called inactive.
The entry for `C=CC1(C)OC(=O)N(c2cc(Cl)cc(Cl)c2)C1=O` (centres undefined) is “inactive”; for `N#Cc1cc(Br)c(O)c(Br)c1` it is “inactive”; for `COC(=O)c1ccccc1C(=O)OC` it is “inactive”.
The entry for `CCCCOC(=O)c1ccccc1C(=O)OCCCC` is “inactive”; for `CC1COC(Cn2cncn2)(c2ccc(Oc3ccc(Cl)cc3)cc2Cl)O1` (centres undefined) it is “inactive”; for `CC(C)Oc1cc(-n2nc(C(C)(C)C)oc2=O)c(Cl)cc1Cl` it is “inactive”.
Under `COP(N)(=O)SC` (centres undefined) stands “inactive”.
As for `C#CCOS(=O)OC1CCCCC1Oc1ccc(C(C)(C)C)cc1` (centres undefined), the molecule was called inactive.
The entry for `CC(C)C1(C)N=C(c2nc3ccccc3cc2C(=O)O)NC1=O` (centres undefined) is “inactive”.
The entry for `CC(Oc1ccc(Cl)cc1Cl)C(=O)O` (centres undefined) is “inactive”; for `COC(=O)C=C(C)OP(=O)(OC)OC` it is “inactive”.
The entry for `COP(=S)(OC)Oc1nc(Cl)c(Cl)cc1Cl` is “inactive”; for `CNC(=O)ON=CC(C)(C)SC` it is “inactive”.
With `COc1nc(C)nc(NC(=O)NS(=O)(=O)c2ccccc2CCC(F)(F)F)n1`, the call was inactive.
Regarding `COc1cnc(OC)n2nc(NS(=O)(=O)c3c(OCC(F)F)cccc3C(F)(F)F)nc12`, the call was inactive.
Under `CC(C)(C)c1ccc(CSc2cnn(C(C)(C)C)c(=O)c2Cl)cc1` stands “inactive”; under `OC(c1ccc(Cl)cc1)(c1cncnc1)c1ccccc1Cl` (centres undefined), “inactive”.
